Assay results as given in PubChem BioAssay (NCI).
The panel holds about 83,000 compounds, 20% with a hit somewhere; the sample as a whole holds those more often.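 How to read the values: 0–100, growth inhibition (40 = 60% inhibited); 0, no net growth; -100 to 0, cell death (-40 = 40% of starting cells died; -100 = all dead).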 Calls of active or inactive are those of the source. How the source made its calls: active means growth percent below 10; inactive means the rest.

These compounds were tested on HL-60(TB) leukemia (assay: NCI-60 one-dose screen, 48 h (100 = growth as untreated, 0 = no growth, -100 = all killed)). Details: 10 µM unless noted.

**Q.** With `C=C(c1ccc(OC)c(N)c1)c1cc(C)nc2ccccc12` as the compound, how does the growth read?
**A.** -22.8% (active)

**Q.** `OC1CCC(Cn2c(C(F)(F)F)cc3c(Cl)ncnc32)CC1` (stereo not given) was tested. Which growth did it give?
**A.** -37.5% (active)

**Q.** With `CN(C)CCNC(=O)OCCCCOc1cc(O)c2c(=O)cc(-c3ccccc3)oc2c1` as the compound, how does the growth read?
**A.** -61.6% (active)

**Q.** Which growth does the source give for `Cn1cc(/C=N/Nc2ccnc3cc(Cl)ccc23)c2ccccc21` here?
**A.** -60.3% (active)

**Q.** `O=C1NC(=NC23CC4CC(CC(C4)C2)C3)N/C1=C\c1ccc2ncoc2c1` was tested. Which growth did it give?
**A.** -8.15% (active)

**Q.** How did the growth turn out when `Nc1cc2ccccc2c(=O)n1NC(=O)c1ccc(Br)cc1` was run?
**A.** 99.4% (inactive)

**Q.** For `CC1=C2C(=C[C@@](C)(CO)[C@@H]2O)/C(=N\N)[C@](C)(O)C12CC2`, which growth is on record?
**A.** -22.1% (active)

**Q.** Which growth does the source give for `CC(=O)/C=C/c1cccc2c1C(=O)NC(C)(c1cc3cc(Br)ccc3oc1=O)N2` (stereo not given) here?
**A.** -29.3% (active)

**Q.** For `COc1c(F)ccc(C(=O)Nc2ccc3nc(NC(=O)C4CCCN(S(=O)(=O)c5ccc(Cl)cc5)C4)sc3c2)c1F` (stereo not given), which growth is on record?
**A.** 83.4% (inactive)

**Q.** `N#CC1=C(c2cccs2)Nc2c(c(-c3ccccc3)nn2-c2ccccc2)C12C(=O)Nc1ccc(Cl)cc12` (stereo not given) was tested. Which growth did it give?
**A.** -4.48% (active)

**Q.** With `CCN(CC)c1ccnc(CNCCSC(c2ccccc2)(c2ccccc2)c2ccc(C)cc2)c1` as the compound, how does the growth read?
**A.** -52.3% (active)

**Q.** For `O=C1NC(=S)S/C1=C\c1cn(-c2ccccc2)nc1-c1ccc([N+](=O)[O-])cc1`, which growth is on record?
**A.** 9.92% (active)

**Q.** Which growth does the source give for `O=C(c1ccccc1)C(c1c[nH]c2ccccc12)c1c[nH]c2ccccc12` here?
**A.** 53.8% (inactive)

**Q.** For `Cc1cc2nc3c4ccccc4n(CCNCCN(C)C)c3nc2cc1C`, which growth is on record?
**A.** -0.721% (active)

**Q.** `O=Cc1cncc(-c2ccc3ncnc(N4CCc5cc(F)c(Cl)cc54)c3c2)c1` was tested. Which growth did it give?
**A.** 44.3% (inactive)

**Q.** Which growth does the source give for `COc1ccc(-c2cc(-c3cc(C(C)C)c(O)cc3C)nn2-c2ccc(S(N)(=O)=O)cc2)cc1` here?
**A.** 9.51% (active)

**Q.** For `O=C1c2c(c3c4cc(F)ccc4oc3c3[nH]c4ccc(Br)cc4c23)C(=O)N1O`, which growth is on record?
**A.** 16.9% (inactive)

**Q.** With `CC(C)c1ccc(C(=O)Nc2sc3c(c2C(N)=O)CCC(=O)C3=O)cc1` as the compound, how does the growth read?
**A.** 96.9% (inactive)

**Q.** `O=C(COc1ccc(/C=C2/C(=O)Nc3ccc(Cl)cc32)cc1)Nc1ccc(Br)cc1` was tested. Which growth did it give?
**A.** 10.3% (inactive)

**Q.** With `Cn1cc(-c2cc3nc(-c4cn(C)c5ncc(Br)cc45)cc(N)n3n2)c2cc(Cl)ccc21` as the compound, how does the growth read?
**A.** -62.4% (active)

**Q.** How did the growth turn out when `COc1ccc(N=Nc2c(N)nn3c(-c4ccc(OC)c(OC)c4)ccnc23)cc1` was run?
**A.** 92% (inactive)

**Q.** Which growth does the source give for `CC(C)(C)c1cc(/C=C2\S/C(=N/c3ncn[nH]3)NC2=O)cc(C(C)(C)C)c1O` here?
**A.** 6.76% (active)

**Q.** Which growth does the source give for `COc1ccc(C2CC(c3ccc(S(=O)(=O)NCCNc4nc(Nc5ccc(F)cc5)nc(N(C)C)n4)cc3)=Nc3c(N)nc(N)nc3N2)cc1` (stereo not given) here?
**A.** 52.5% (inactive)

**Q.** `CS(=O)(=O)c1ccc(-n2nc(C(=O)NCc3ccccc3)cc2-c2ccc(Cl)cc2)cc1` was tested. Which growth did it give?
**A.** 83% (inactive)

**Q.** How did the growth turn out when `COc1ccc(NC(=O)N/N=C/c2c[nH]c3ccccc23)cc1` was run?
**A.** 1.79% (active)

**Q.** Which growth does the source give for `Cn1cc(-c2cc(N)n3nc(-c4c[nH]c5ccc(Br)cc45)cc3n2)c2cccnc21` here?
**A.** -49.9% (active)

**Q.** How did the growth turn out when `Cc1cc(Cl)ccc1NC(=O)Nc1ccc(-c2ccc3c(c2)NC(=O)/C3=C\c2ccc[nH]2)cc1` was run?
**A.** 78.9% (inactive)

**Q.** Which growth does the source give for `O=C(Nc1nc2ccc([N+](=O)[O-])cc2s1)Nc1ccccc1I` here?
**A.** -1.54% (active)

**Q.** Which growth does the source give for `C/C(=N/O)c1ccc(NC(=O)CSc2nnc(-c3ccc(-c4nc5ccc(Cl)cc5[nH]4)cc3)o2)cc1` here?
**A.** 44% (inactive)

**Q.** How did the growth turn out when `COc1cc(/C=C/C(=O)c2ccccc2)ccc1Oc1nc(Nc2ccc(F)cc2)nc(N(C)C)n1` was run?
**A.** 20.5% (inactive)

**Q.** Which growth does the source give for `COc1ccc2[nH]c(O)c(N=Nc3nc(-c4ccc(Cl)cc4)cs3)c2c1` here?
**A.** 58% (inactive)

**Q.** With `N/C(=N\c1nc2ccccc2s1)NC(=O)Nc1ccccc1Br` as the compound, how does the growth read?
**A.** -28.5% (active)

**Q.** Which growth does the source give for `COc1cc(/C=C/C(=O)c2ccc(C(F)(F)F)cc2)ccc1Oc1nc(Nc2ccc(F)cc2)nc(N(C)C)n1` here?
**A.** 80% (inactive)

**Q.** For `C=C1CCC2C3(C)COC(c4ccccc4)OC3CCC2(C)C1CC(NCc1ccccc1)C1=CCOC1=O` (stereo not given), which growth is on record?
**A.** 43.6% (inactive)

**Q.** `Cc1nc(Nc2ccccn2)sc1C(=O)CC(SCC(=O)Nc1ccc(Cl)cc1)c1ccccc1F` (stereo not given) was tested. Which growth did it give?
**A.** 14% (inactive)

**Q.** With `Cc1ccc(-c2ccc(SCC(=O)Nc3ccc(S(N)(=O)=O)cc3Br)nn2)cc1` as the compound, how does the growth read?
**A.** 100% (inactive)

**Q.** How did the growth turn out when `O=C1Nc2ccc(Cl)cc2/C1=C/c1ccc(OCc2ccccn2)cc1` was run?
**A.** 85% (inactive)

**Q.** With `c1ccc(CSc2nnc(-c3ccc4nc(-c5ccccc5)[nH]c4c3)o2)cc1` as the compound, how does the growth read?
**A.** 83.5% (inactive)

**Q.** Which growth does the source give for `CCOC(=O)C1=C(N)N(c2ccc(C)cc2)C2=C(C(=O)CC(C)(C)C2)C1c1ccccc1Br` (stereo not given) here?
**A.** -11.2% (active)

**Q.** How did the growth turn out when `O=C(CSc1ccc(-c2ccc(Cl)cc2)nn1)Nc1ccc(Cl)c(C(F)(F)F)c1` was run?
**A.** 32.7% (inactive)
